Tau ThT inhib: blocks human tau fibril formation measured by thioflavin T; P10636; recombinant tau K18 P301L, heparin-induced fibrillization, ThT fluorescence; Potency, µM (top dose mostly 57.4 µM), usual class: inhibitors; 270,000 tested, 2.1% active; note: nearly all actives have a fitted effect of over 55% in size
Target sequence (P10636 561-689 P618L limits assumed): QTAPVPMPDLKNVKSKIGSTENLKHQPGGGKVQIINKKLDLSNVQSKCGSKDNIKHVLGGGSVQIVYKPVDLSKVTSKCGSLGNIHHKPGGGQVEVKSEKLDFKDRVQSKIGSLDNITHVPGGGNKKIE
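Using a mix of unlabeled (15 uM) and Alexa 594-labeled (0.24 uM) tau K18 P301L, heparin-triggered fibrillization over 6 hr at 37 C was scored by ThT fluorescence.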
FBPA coupling cs: counter-screen for Giardia aldolase inhibitors: coupling enzyme system; 290,000 tested, 0.67% active; AID 2472; activity change, negative = inhibition, % at 58.2 µM, hits read low; coupling enzyme system counterscreen, AmpLite Red fluorescence; in the data active = activity change below about -30%
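Activity here indicates interference with the coupling reaction, not aldolase inhibition. Compounds at 57.5 uM final met coupling enzymes for 10 min at RT; substrate and AmpLite Red detection followed, with a 525/598 nm fluorescence read after 20 min.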
Tau fibril FP: blocks human tau fibril formation measured by polarization | P10636 | K18 P301L tau heparin fibrillization, Alexa594 FP, 6 h | Potency, µM (top dose mostly 57.7 µM), hits mostly inhibitors | 280,000 tested, 0.39% active | AID 1468; note: nearly all actives have a fitted effect of over 55% in size
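Read-out: fluorescence polarization of Alexa 594-labeled tau (0.24 uM), 555 nm excitation, 632 nm emission. Mixtures held 15 uM unlabeled K18 P301L, compound and 20 uM heparin, pH 7 acetate buffer, incubated 6 hr at 37 C.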
Tau fluor cs: counter-screen for tau fibril formation inhibitors; Potency, µM (series often up to 57.7 µM); tau K18 P301L (four-repeat tau fragment) Alexa594 fluorescence, heparin fibrillization; AID 1463; 280,000 tested, 0.93% active; note: nearly all actives have a fitted effect of over 55% in size
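Human K18 P301L tau (15 uM unlabeled plus 0.24 uM Alexa 594-labeled, final) in 100 mM sodium acetate pH 7 was mixed with compound and 20 uM heparin and incubated 6 hr at 37 C.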
USP1-UAF1 inh: blocks the human USP1/UAF1 deubiquitinase complex; O94782; recombinant USP1/UAF1, Ub-Rhodamine cleavage fluorescence; Potency, µM (highest dose often 57.1 µM), most hits filed as inhibitors; 390,000 tested, 0.23% active; AID 743255; note: nearly all actives have a fitted effect of over 60% in size
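USP1/UAF1 complex at 1 nM was preincubated with compound for 15 min at room temperature, then Ub-Rho substrate (150nM final) was added. Fluorescence (480/540 nm) was read kinetically, 6 reads every 60 seconds.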
Large screens that a line does not name were inactive; ! = repeats disagree; [ ] = another dose, or the depositor's remark. Hits are enriched below; roughly 2.3% of the tested compounds scored in any of these assays. Unless noted, calls come from the whole dose curve; as a rule, active = well fitted curve in the direction sought with a large enough effect; inconclusive = small, poorly fitted or top-dose-only effect, or another doubt; inactive = no such curve, though single readings can be large; an effect the other way counts as inactive or inconclusive.

CCc1ccc(CNC(=O)C2CCN(C(=O)N3CC(CC)Oc4ccc(C)cc43)CC2)cc1 (configuration not stated)	none (no result: FBPA coupling cs)
Cc1cc(Nc2cccc(Cl)c2)nc2ccc(NC(=O)c3ccc(F)cc3Cl)cc12	Tau ThT inhib inconclusive, Tau fibril FP inconclusive, Tau fluor cs 4.47µM[quencher] (no result: FBPA coupling cs)
O=C(Nc1nc2ccccc2c(=O)s1)c1ccc(F)cc1Cl	none (no result: Tau ThT inhib, Tau fibril FP, Tau fluor cs)
CCOC(=O)N1CCc2c(sc3c2c(=O)n(CCc2ccccc2)c(=O)n3CC(=O)Nc2ccc(C)cc2)C1	Tau fibril FP inconclusive (no result: FBPA coupling cs)
Cc1oc2ncnc(N3CCCCC3)c2c1C(=O)NCC1CCN(Cc2ccccc2F)CC1	none (no result: FBPA coupling cs)
O=C(N/N=C/c1ccc(-c2ccccc2[N+](=O)[O-])o1)c1cccnc1	Tau ThT inhib 7.1µM, Tau fibril FP inconclusive, USP1-UAF1 inh inconclusive
O=C1c2ccccc2C(=O)c2c1ccc(C(=O)N1CCCCC1)c2NCCO	none
Cc1cccc(OCC(=O)N/N=C/c2ccc(N(C)C)cc2)c1	Tau ThT inhib 3.5µM
COc1ccccc1NC1=C(N2CCCCC2)C(=O)c2ccccc2C1=O	Tau ThT inhib 13µM, FBPA coupling cs -51, Tau fibril FP inconclusive, Tau fluor cs inconclusive, USP1-UAF1 inh 18µM
Cc1ccc2cc(C(c3nnnn3Cc3ccccc3)N3CCc4ccccc43)c(=O)[nH]c2c1C (configuration not stated)	none
COc1ccc(-c2nc(C)c(CCNC(=O)c3ccco3)s2)cc1	Tau ThT inhib inconclusive (no result: FBPA coupling cs)
Cc1ccc(C(NC(=O)C(C)C)c2cc([N+](=O)[O-])c3cccnc3c2O)cc1 (configuration not stated)	Tau ThT inhib inconclusive, USP1-UAF1 inh inconclusive
CCN(CCN(C)C)C(=O)c1ccc2c(c1NCCO)C(=O)c1ccccc1C2=O	Tau ThT inhib inconclusive, FBPA coupling cs -37.3, USP1-UAF1 inh inconclusive
CC1(OC(=O)c2ccco2)C(=O)C2=COC(C3CC3)=CC2=C(Br)C1=O (configuration not stated)	Tau ThT inhib inconclusive (no result: USP1-UAF1 inh)
O=C(Nc1cccc([N+](=O)[O-])c1)c1ccncc1	none
COc1ccc(N(C)S(=O)(=O)c2cccc(C(=O)N3CCN(c4ccccc4)CC3)c2)cc1	none (no result: Tau ThT inhib, FBPA coupling cs, Tau fibril FP, Tau fluor cs)
Cc1cc2cc(C(c3nnnn3Cc3ccco3)N3CCc4ccccc43)c(=O)[nH]c2cc1C (configuration not stated)	Tau ThT inhib 25µM, Tau fibril FP inconclusive
CNC(=S)N(CCc1c(C)[nH]c2ccc(C)cc12)Cc1ccco1	Tau ThT inhib inconclusive, Tau fibril FP inconclusive, Tau fluor cs inconclusive, USP1-UAF1 inh inconclusive
Cc1ccc(-c2nnc(Nc3ccc(S(N)(=O)=O)cc3)c3ccccc23)cc1S(=O)(=O)N1CCCCC1	Tau fibril FP inconclusive (no result: FBPA coupling cs)
Nc1sc2c(c1C(=O)NC1CCS(=O)(=O)C1)CCCC2 (configuration not stated)	Tau ThT inhib 31.6µM, Tau fibril FP inconclusive, Tau fluor cs inconclusive
CN1CCc2cccc3c2[C@H]1Cc1ccc(O)c(O)c1-3	Tau ThT inhib 18µM, Tau fibril FP 20µM!, Tau fluor cs 22µM[quencher]
CCN(CCNC(=O)Nc1ccc(Cl)cc1)c1ccccc1	Tau ThT inhib inconclusive, Tau fluor cs 16µM[quencher]
CCNC(=S)N(CCc1c(C)[nH]c2ccc(Cl)cc12)Cc1ccco1	Tau fibril FP inconclusive, Tau fluor cs 12.6µM[quencher]
CC(=O)c1coc2c1cc(O)c1ccccc12	Tau ThT inhib inconclusive, FBPA coupling cs -33
CCN(c1ccccc1)c1cc(NC)[n+](C)c(C)n1	none (no result: USP1-UAF1 inh)
NS(=O)(=O)c1ccc(Nc2nc(-c3ccc(F)cc3)cs2)cc1	Tau ThT inhib inconclusive, Tau fluor cs 15.8µM[quencher]
c1ccc2sc(Nc3nc4cc5c(cc4s3)OCO5)nc2c1	none
COCCCn1c(N)c(-c2nc3ccccc3n2C)c2nc3ccccc3nc21	Tau ThT inhib 18µM, Tau fibril FP inconclusive, Tau fluor cs 16µM[quencher], USP1-UAF1 inh inconclusive
Nc1sc(-c2ccccc2)cc1C(=O)N/N=C/c1ccc(Cl)cc1	Tau ThT inhib 4µM, Tau fluor cs 14µM[quencher]
COc1ccc(Cl)cc1NC(=O)NCCc1c(C)nn(C)c1C	none (no result: FBPA coupling cs)
Cn1c(-c2c(N)n(CCCc3ccccc3)c3nc4ccccc4nc23)nc2ccccc21	USP1-UAF1 inh inconclusive (no result: FBPA coupling cs)

Screens: PubChem, National Center for Advancing Translational Sciences (NCATS)
